This is part of a sample that, as a whole, favours compounds with a hit. Of some 79,000 tested, about 15% had one in any assay. The source made the active and inactive calls. Rule as the data show it: active = growth inhibition above about 70%; inactive = the rest.
Legend:
[1] = NCI Yeast Anticancer Drug Screen. Data for the mec2-1 strain (AID 157); settings: S. cerevisiae mec2-1 strain, hits give high values
Outline: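 Using mec2-1 yeast: add compound, measure growth, express inhibition versus vehicle-treated cultures.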

[2] = NCI Yeast Anticancer Drug Screen. Data for the rad14 strain (AID 159);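 also: 0% = growth of vehicle-treated control cultures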; settings: S. cerevisiae rad14 strain growth inhibition, hits give high values
Outline: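 Screen for anticancer potential: a yeast strain altered in DNA damage repair is grown with compound, and reduced growth is quantified against vehicle controls.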

[3] = NCI Yeast Anticancer Drug Screen. Data for the sgs1 mgt1 strain (AID 161);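 also: 0% = growth of cultures given vehicle only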; settings: S. cerevisiae sgs1 mgt1 strain, hits give high values
Outline: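 This yeast growth screen uses a strain with defined DNA-repair lesions; compound-treated growth is compared with vehicle-treated growth.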

[4] = NCI Yeast Anticancer Drug Screen. Data for the CLN2oe strain (AID 163);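 also: 0% = growth of vehicle-only control cultures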; settings: S. cerevisiae CLN2oe strain, hits give high values
Outline: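 Whole-cell yeast growth assay. A strain engineered for altered cell-cycle control received compound, and inhibition relative to vehicle-treated cultures was recorded.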

[5] = NCI Yeast Anticancer Drug Screen. Data for the cln2 rad14 strain (AID 165);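 also: 0% = growth equal to vehicle treated cultures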; settings: S. cerevisiae cln2 rad14 strain, hits give high values
Outline: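 Yeast strain cln2 rad14, bearing defects in cell cycle control and DNA repair, serves as the test system; values reflect growth inhibition compared with vehicle.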

[6] = NCI Yeast Anticancer Drug Screen. Data for the bub3 strain (AID 167); settings: S. cerevisiae bub3 mutant strain, hits give high values
Outline: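 Screening used yeast with an engineered genetic alteration affecting cell cycle control. Compound-exposed cultures were compared with vehicle cultures, and reduced growth was taken as inhibition.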

[7] = NCI Yeast Anticancer Drug Screen. Data for the wt2 strain (AID 169);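 also: 0% = growth of vehicle-treated yeast cultures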; settings: S. cerevisiae wt2 strain growth inhibition, hits give high values
Outline: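 Treated yeast vs. vehicle-treated yeast: growth inhibition determined.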

[8] = NCI Yeast Anticancer Drug Screen. Data for the mlh1 strain (AID 171);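 also: 0% = growth of vehicle-treated control cultures of the same strain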; settings: S. cerevisiae mlh1 strain growth inhibition, hits give high values
Outline: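 A yeast strain with a defined genetic lesion serves as the test organism. Cultures receive compound or vehicle, and growth is measured.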

[9] = NCI Yeast Anticancer Drug Screen. Data for the sgs1 strain (AID 173);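 also: 0% = growth of vehicle-only control cultures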; settings: S. cerevisiae sgs1 mutant, hits give high values
Outline: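 A genetically defined yeast mutant is incubated with the test compound, and its growth is compared to that of the same strain given vehicle.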

[10] = NCI Yeast Anticancer Drug Screen. Data for the mlh1 rad18 strain (AID 175); settings: S. cerevisiae mlh1 rad18 strain growth inhibition, hits give high values
Outline: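 Steps: expose repair-defective yeast to compound; measure growth; express inhibition against vehicle-treated controls.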

[11] = NCI Yeast Anticancer Drug Screen. Data for the rad18 strain (AID 177); settings: S. cerevisiae rad18 mutant growth inhibition, hits give high values
Outline: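 Measured value is growth inhibition of a yeast strain bearing a DNA repair alteration, referenced to vehicle-treated cells.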

[12] = NCI Yeast Anticancer Drug Screen. Data for the rad52 strain (AID 147);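 also: 0% = growth of vehicle-treated control cultures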; settings: S. cerevisiae rad52 mutant growth inhibition, hits give high values
Outline: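 Here a repair-compromised yeast strain receives each compound; its growth is then quantified and normalised to vehicle-only controls.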

[13] = NCI Yeast Anticancer Drug Screen. Data for the wt1 strain (AID 149);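 also: 0% = growth of vehicle-treated wt1 cultures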; settings: S. cerevisiae wt1 strain (SPY 50644) growth inhibition, hits give high values
Outline: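 Using yeast strain wt1, compound-induced growth inhibition was determined against vehicle-treated cultures.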

[14] = NCI Yeast Anticancer Drug Screen. Data for the rad50EPP+ strain (AID 151);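 also: 0% = growth of vehicle-treated control cultures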; settings: S. cerevisiae rad50 mutant strain, hits give high values
Outline: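 Read-out is yeast growth inhibition relative to vehicle; cells used were the rad50EPP+ strain.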

[15] = NCI Yeast Anticancer Drug Screen. Data for the mgt1 strain (AID 153); settings: S. cerevisiae mgt1 mutant growth inhibition, hits give high values
Outline: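 Measured: inhibition of mgt1 yeast growth by compound, normalized to vehicle-treated cultures.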

[16] = NCI Yeast Anticancer Drug Screen. Data for the rad50 strain (AID 155);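 also: 0% = growth of vehicle-only cultures of the same strain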; settings: S. cerevisiae rad50 strain growth inhibition, hits give high values
Outline: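 Relative growth inhibition (compound vs vehicle) was measured in yeast with a defined repair-gene alteration.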

[17] = at 5.0 µM (retest, dose inferred, filed as 0.5)
[18] = at 50.0 µM (retest, dose inferred, filed as 5.0)

Measured: growth inhibition

O=C1CCC(Cc2ccccc2)CN1 (centres undefined)
inactive: [1]; [17] -11% | [1]; at 11.0 µM 0% | [1]; at 33.0 µM -1% | [1]; [18] -3% | [1]; at 50.0 µM 19.7% | [1]; at 100.0 µM 3% | [2]; at 1.2 µM -2% | [2]; at 3.7 µM -1% | [2]; at 11.0 µM -2% | [2]; at 33.0 µM -1% | [2]; at 100.0 µM 1% | [3]; [17] 3% | [4]; at 1.2 µM -8% | [4]; at 3.7 µM -5% | [4]; at 11.0 µM 3% | [4]; at 33.0 µM -4% | [4]; at 100.0 µM -6% | [5]; [17] -2% | [5]; [18] 4% | [5]; at 50.0 µM 0.15% | [6]; at 1.2 µM -4% | [6]; at 3.7 µM -5% | [6]; [17] -11% | [6]; at 11.0 µM -5% | [6]; at 33.0 µM -7% | [6]; [18] -8% | [6]; at 50.0 µM 10.9% | [6]; at 100.0 µM -8% | [7]; at 1.2 µM -3% | [7]; at 3.7 µM 0% | [7]; at 11.0 µM 3% | [7]; at 33.0 µM 50% | [8]; at 1.2 µM -3% | [8]; at 3.7 µM -2% | [8]; at 11.0 µM 0% | [8]; at 33.0 µM 37% | [9]; at 1.2 µM 0% | [9]; at 3.7 µM 1% | [9]; at 11.0 µM 11% | [9]; at 33.0 µM 62% | [10]; [17] -9% | [10]; [18] 1% | [10]; at 50.0 µM 3.7% | [11]; at 1.2 µM 1% | [11]; at 3.7 µM -2% | [11]; at 11.0 µM 4% | [11]; at 33.0 µM 0% | [11]; at 100.0 µM 1%
active: [3]; [18] 80% | [3]; at 50.0 µM 81.5% | [7]; at 100.0 µM 92% | [8]; at 100.0 µM 90% | [9]; at 100.0 µM 93%

O=C(CN(c1ccccc1)c1ccccc1)n1nnc2ccccc21
active: [12]; at 100.0 µM 85% | [13]; at 100.0 µM 82% | [14]; at 100.0 µM 71% | [15]; at 100.0 µM 88% | [16]; [18] 76% | [16]; at 50.0 µM 74.5% | [16]; at 100.0 µM 84% | [1]; at 50.0 µM 78.6% | [1]; at 100.0 µM 85% | [2]; at 100.0 µM 85% | [6]; [18] 84% | [6]; at 50.0 µM 74.4% | [6]; at 100.0 µM 76% | [7]; at 100.0 µM 80% | [8]; at 100.0 µM 86% | [9]; at 100.0 µM 90% | [10]; [18] 87% | [10]; at 50.0 µM 70.2% | [11]; at 100.0 µM 90%
inactive: [12]; at 1.2 µM 18% | [12]; at 3.7 µM 20% | [12]; at 11.0 µM 14% | [12]; at 33.0 µM 39% | [13]; at 1.2 µM 10% | [13]; at 3.7 µM -11% | [13]; at 11.0 µM -19% | [13]; at 33.0 µM 0% | [14]; at 1.2 µM 15% | [14]; at 3.7 µM 7% | [14]; at 11.0 µM 15% | [14]; at 33.0 µM 42% | [15]; at 1.2 µM 6% | [15]; at 3.7 µM -20% | [15]; at 11.0 µM -10% | [15]; at 33.0 µM 9% | [16]; at 1.2 µM -9% | [16]; at 3.7 µM -7% | [16]; [17] -1% | [16]; at 11.0 µM 14% | [16]; at 33.0 µM 28% | [1]; at 1.2 µM -9% | [1]; at 3.7 µM 0% | [1]; [17] -6% | [1]; at 11.0 µM 13% | [1]; at 33.0 µM 23% | [1]; [18] 23% | [2]; at 1.2 µM -19% | [2]; at 3.7 µM -18% | [2]; at 11.0 µM -18% | [2]; at 33.0 µM 2% | [3]; [17] -15% | [3]; [18] 36% | [3]; at 50.0 µM 47.7% | [4]; at 1.2 µM 8% | [4]; at 3.7 µM -9% | [4]; at 11.0 µM -9% | [4]; at 33.0 µM 4% | [4]; at 100.0 µM 69% | [5]; [17] -2% | [5]; [18] -29% | [5]; at 50.0 µM 52.2% | [6]; at 1.2 µM -21% | [6]; at 3.7 µM -19% | [6]; [17] -42% | [6]; at 11.0 µM -35% | [6]; at 33.0 µM -19% | [7]; at 1.2 µM -7% | [7]; at 3.7 µM 8% | [7]; at 11.0 µM -6% | [7]; at 33.0 µM 6% | [8]; at 1.2 µM 9% | [8]; at 3.7 µM 6% | [8]; at 11.0 µM 13% | [8]; at 33.0 µM 36% | [9]; at 1.2 µM 19% | [9]; at 3.7 µM 16% | [9]; at 11.0 µM 14% | [9]; at 33.0 µM 32% | [10]; [17] -21% | [11]; at 1.2 µM 6% | [11]; at 3.7 µM 14% | [11]; at 11.0 µM 6% | [11]; at 33.0 µM 30%

CCCCCCCCCCCCCCCCCCNc1nc(=O)n(C2CC(OP(=O)(O)OCC3OC(n4cc(F)c(=O)[nH]c4=O)CC3O)C(CO)O2)cc1F (centres undefined)
inactive: [12]; at 1.2 µM 14% | [12]; at 3.7 µM 12% | [12]; at 11.0 µM -1% | [12]; at 33.0 µM 11% | [12]; at 100.0 µM 66% | [13]; at 1.2 µM 4% | [13]; at 3.7 µM -4% | [13]; at 11.0 µM -13% | [13]; at 33.0 µM -8% | [13]; at 100.0 µM 46% | [14]; at 1.2 µM 9% | [14]; at 3.7 µM 12% | [14]; at 11.0 µM 7% | [14]; at 33.0 µM 8% | [14]; at 100.0 µM 23% | [15]; at 1.2 µM 25% | [15]; at 3.7 µM 8% | [15]; at 11.0 µM -1% | [15]; at 33.0 µM 32% | [16]; at 1.2 µM 27% | [16]; at 3.7 µM 28% | [16]; [17] 34% | [16]; at 11.0 µM 22% | [16]; at 33.0 µM 37% | [1]; at 1.2 µM 9% | [1]; at 3.7 µM 15% | [1]; [17] 24% | [1]; at 11.0 µM 3% | [1]; at 33.0 µM -1% | [1]; at 100.0 µM 61% | [2]; at 1.2 µM 9% | [2]; at 3.7 µM 0% | [2]; at 11.0 µM 3% | [2]; at 33.0 µM -4% | [2]; at 100.0 µM 51% | [3]; [17] 59% | [4]; at 1.2 µM -23% | [4]; at 3.7 µM -33% | [4]; at 11.0 µM -42% | [4]; at 33.0 µM -9% | [4]; at 100.0 µM 54% | [5]; [17] 7% | [5]; [18] 68% | [6]; at 1.2 µM 4% | [6]; at 3.7 µM 5% | [6]; [17] 15% | [6]; at 11.0 µM -27% | [6]; at 33.0 µM -10% | [6]; at 50.0 µM 68.3% | [6]; at 100.0 µM 40% | [7]; at 1.2 µM -38% | [7]; at 3.7 µM -34% | [7]; at 11.0 µM -68% | [7]; at 33.0 µM 15% | [8]; at 1.2 µM 10% | [8]; at 3.7 µM 19% | [8]; at 11.0 µM 7% | [8]; at 33.0 µM 18% | [9]; at 1.2 µM 1% | [9]; at 3.7 µM -5% | [9]; at 11.0 µM -9% | [9]; at 33.0 µM 22% | [10]; [17] 34% | [11]; at 1.2 µM 9% | [11]; at 3.7 µM -9% | [11]; at 11.0 µM -16% | [11]; at 33.0 µM 35%
active: [15]; at 100.0 µM 77% | [16]; [18] 88% | [16]; at 50.0 µM 83.9% | [16]; at 100.0 µM 88% | [1]; [18] 91% | [1]; at 50.0 µM 89.4% | [3]; [18] 95% | [3]; at 50.0 µM 87.7% | [5]; at 50.0 µM 86.3% | [6]; [18] 93% | [7]; at 100.0 µM 79% | [8]; at 100.0 µM 75% | [9]; at 100.0 µM 78% | [10]; [18] 93% | [10]; at 50.0 µM 86% | [11]; at 100.0 µM 89%
